Experiments:
Assay in all cases: PBM binding z-score (relative to random genomic background probes); higher = stronger binding; sequences stand for … in GC…GCGATTGACAGCGTAGAATGAAGG
[1] = test system: FXR:RXRa (NR concentration 270 nM, RXRa partner concentration 90 nM)
Outline: (§1)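 For binding z-scores, the reference was random background probes on custom Agilent 4×180K protein-binding microarrays. These arrays were incubated 1 h with ligand-free nuclear receptor dimers in PBS pH 7.4, 2% milk, 0.02% Triton X-100, 1 mM DTT, 0.2 mg/mL BSA and 0.4 mg/ml salmon testes DNA. Fluorescence was scanned after antibody detection of each partner (one per run) and regression-normalized.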

[2] = test system: LXRa:RXRa (NR concentration 270 nM, RXRa partner concentration 90 nM)
Outline: as §1

[3] = test system: LXRa homodimer (NR concentration 270 nM)
Outline: as §1

[4] = test system: LXRb:RXRa (NR concentration 270 nM, RXRa partner concentration 90 nM)
Outline: as §1

[5] = test system: LXRb homodimer (NR concentration 270 nM)
Outline: as §1

[6] = test system: PPARa:RXRa (NR concentration 270 nM, RXRa partner concentration 90 nM)
Outline: as §1

[7] = test system: PPARg:RXRa (NR concentration 180 nM, RXRa partner concentration 90 nM)
Outline: as §1

[8] = test system: PPARg:RXRa 270nM:90nM, anti-RXR (NR concentration 270 nM, RXRa partner concentration 90 nM)
Outline: as §1

[9] = test system: PPARg:RXRa 30nM:10nM, anti-RXR (NR concentration 30 nM, RXRa partner concentration 10 nM)
Outline: as §1

[10] = test system: PPARg:RXRa 90nM:30nM, anti-RXR (NR concentration 90 nM, RXRa partner concentration 30 nM)
Outline: as §1

Sequence	PBM binding z-score [1]	PBM binding z-score [2]	PBM binding z-score [3]	PBM binding z-score [4]	PBM binding z-score [5]	PBM binding z-score [6]	PBM binding z-score [7]	PBM binding z-score [8]	PBM binding z-score [9]	PBM binding z-score [10]
ATCTCTATGTAAAAGTTCAGTGAATCCCGAGGAT	0.48	1.17	1.3	0.915	0.829	2.49	3.27	4.6	3.31	4.95
CCTCGGAGGACAACGGGAGGTCAGAGCTGCCAGA	1.17	2.32	1.9	1.52	-0.594	2.1	0.336	0.563	-0.741	-0.147
TAGCCTAGGTCATGCGGGCGAGTATAGTGTCGGC	3.79	2.5	0.369	1.21	-0.906	3.32	2.45	2.08	-0.413	1.37
CCTCAAAGTTCAAGGTAACGTAACAGAAAGCAGC	5.83	5.87	3.49	3.83	1.95	4.85	2.87	3.67	0.99	2.22
TCTTGTAGATCAACAGTAGGTTAAGAAAGATCGA	0.361	0.659	0.0852	0.659	-0.18	1.13	0.249	1.49	2.78	2.39
AGTCAAAGTTCAGGACGAGGAAACGTAAAGCACG	3.83	3.6	0.784	1.92	0.307	3.21	5.02	5.02	2.33	4.27
GGAACGAGGGCATTCGAGTTGATAGCCTGGCGAT	0.904	1.66	-0.751	0.0314	-0.65	1.42	0.665	0.992	-0.34	0.776
ATCCCTAGGTAACCAAGTTCAGTGAATGCCGAAC	0.476	1.09	1.1	0.956	0.382	0.985	0.276	0.246	-0.161	-0.0393
TTACCAAGGTGAAAGGTCGTTTATGCACGCCTTG	3.55	3.3	0.773	3.33	0.0475	5.2	8.69	7.73	6.93	8.46
CCTTACGGGTCAAGGTTATAGAACGGGTGGTACG	5.4	3.68	0.401	3	-0.0236	5.1	4.04	4.67	1.87	3.53
AGAATGAGGTTATACGTAAATCAGGGAAGAAAGT	2.3	1.9	0.21	1.77	0.0752	3.24	2.5	2.79	0.991	2.07
CGTACAAGGTCAGCAGGTCAGTGAAAGCGACGTG	6.31	4.3	0.745	3.29	-0.00943	5.32	5.54	5.17	1.99	3.64
CAGCTTAGGTCAGGGCCAGTATAGGAGGAACGTT	2.21	1.3	-0.0157	0.814	-0.56	2.17	0.606	0.732	-0.0225	0.447
TGAATGAGGTTGTAAGATCAGGGAACGTTGCAAA	-0.0998	-0.208	-0.429	-0.35	0.0245	0.282	-0.0383	0.349	0.261	0.21
ATACCAAGGTGATCGTGAGGGCGTTGATACTAAC	0.788	0.233	-0.00704	0.447	-0.219	0.489	0.369	-0.183	-0.112	-0.238
CCGACTGGGGCAATGTTACCATAACGCACAGCCA	-0.585	-0.725	-0.195	-0.162	-1.01	0.11	1.21	0.645	-0.14	0.223
CCGAGTAGGTTATGGGGTATTCAGGCAACGGTGA	0.497	0.701	0.47	1.09	0.945	1.81	2.56	3.45	0.984	2.68
TGAATGAGGTTAAAGATCAGGAAACGTGGCGTCG	3.12	2.5	-0.309	1.69	-0.0435	4.49	5.58	6.34	4.41	6.93
CGAGCTAGGTCAGAACAGGACAGTGAAGGATGAT	1.62	0.749	-0.308	-0.00924	-0.647	1.11	1.11	0.596	-0.277	0.0129
GCATATAGGTAATACCAGGTGAAAGTCCGATTGT	0.107	2.05	0.172	0.185	-0.363	1.26	1.13	1.19	0.303	0.881
CCTGCTGGGTCATGGTCAGCTAATCTACAGTATG	2.47	1.59	-0.658	1.42	-0.697	3.32	1.97	2.53	0.317	1.69
GCGACTTGGGCAAAGCAGGTTACCATAAGGTTGG	-0.371	-0.57	-0.467	-0.537	-1.29	0.243	0.451	-0.351	-0.654	-0.41
TCGAGTAGGTTACCAATGGGGCTTTCAGCTTTCT	-0.0439	0.131	-1.06	0.62	-0.632	0.836	-0.121	0.803	1.11	0.796
ATCTCTAGGCAACCAAGTTCAGTGAATGCCGAAC	0.291	0.227	0.263	0.113	0.281	0.303	0.114	0.0403	-0.317	0.0136
ACTAGTTGGTCAGCTAAGGTCACACACAATTCGG	3.65	3.51	2.56	3.35	0.836	3.93	1.94	2.76	0.836	1.64

Sequence	PBM binding z-score [1]	PBM binding z-score [2]	PBM binding z-score [3]	PBM binding z-score [4]	PBM binding z-score [5]	PBM binding z-score [6]	PBM binding z-score [7]	PBM binding z-score [8]	PBM binding z-score [9]	PBM binding z-score [10]
CCTGCTAGGACATGGTCAGCTAATCTACAGTATG	-0.435	-0.686	-0.63	-0.793	-0.639	-1.84	0.246	-0.764	-0.445	-0.928
TCTCGGAGGACACGAAGGTCAGAGCGTTCCAGAG	1.4	1.13	0.0459	0.874	-1.15	2.05	0.373	1.63	2.34	2.05
CCTGCTAGGTCATGGTCTGCTAATCTACAGTATG	3.19	2.35	0.138	1.97	-0.218	3.4	2.18	3.48	1.08	2.49
GCGACTGGGGCAGAGCAGGTTACCATAAGGTTGG	0.158	-0.389	-0.79	-0.197	-1.19	0.462	0.564	0.0587	-1.01	-0.178
TCTTGTAGATCCACAGGAGGTTAAGAAAGATCGA	0.0862	1.26	-0.232	1.08	-0.363	1.05	-0.0307	1.43	2.66	1.83
GGAACCAGGGCATTCGAGTTGATAGCATGGCGAT	1.3	0.74	-0.0183	0.0646	0.153	1.69	0.973	0.862	-0.134	0.0636
TGGCCTAGGTCAGATCGGGCCAGTATACGCTATA	2.31	0.419	-0.777	0.152	-1.29	1.39	0.44	0.442	-0.693	-0.369
CGTCCCAGGTCAAAGGTCAGTGAAGAGATGACGG	7.79	6.36	2.98	6.02	0.888	7.24	10.8	9.06	8.62	9.26
ACTAGTCGGTCAGCTGAGGTCACACACAATTCGG	5.04	4.68	4.97	3.86	1.32	4.15	2.51	2.99	0.573	2
GCATATAGGTAATACACGGTGAAAGTCCGATTGT	0.145	0.988	0.163	-0.0915	-0.496	0.9	0.912	0.806	0.349	0.684
ATAGGTAGGTTACATCCGGGTCATTCAGGCTATG	2.31	4.03	1.3	2.53	0.566	3.17	2.36	2.74	0.814	1.92
GCGACTGAGGCAAAGCAGGTTACCATAAGGTTGG	-0.391	-0.493	-0.444	-0.567	-1.32	-0.0233	0.328	-0.42	-0.736	-0.693
TCTTGTAGATCAATACAGGTTAAGAAAGTGCGCT	0.747	2.01	0.393	1.23	0.0132	1.29	0.19	1.49	2.99	2.11
GCTAGTTGGTCTGTAAAAGGTCACACACCGGTCG	3.27	4.45	4.26	3.98	0.57	4.33	2.5	4.63	2.19	4.12
GATACAGGGTCAGCGAGAGGCCAGAGTATGGAAA	5.07	3.15	-0.446	2.63	-1.12	5.05	4.14	3.78	1.07	2.38
CCTACTGGGCCAAAGATCATTGATTCCAATGCTC	-0.285	-0.527	-0.374	-0.317	-0.68	3.5	6.88	7.31	6.04	7.74
TCTTGTAGATCAGCAGGTTAACAAAGCTGGCCAA	0.321	0.368	-0.313	0.507	-0.6	1.21	0.102	1.77	2.61	2.21
CCGACTGGGGCATAACGTTACCATAAGCCAGCCC	-0.396	-0.323	-0.401	-0.205	-1.06	0.0712	0.89	0.484	-0.471	0.117
TCATATAGCTAATACAGGTGAAAGTCGGCATCTA	0.322	0.835	0.0705	0.543	-0.0868	1.17	0.706	1.77	3.13	2.35
CTCGAAAGGTCGTGATCAGGTGAGTATACCAAAC	5.37	3.83	0.129	3.24	0.0388	4.89	3.12	3.71	1.2	2.73
ACTATTAGTTGAGACGAGGGCAACCAATAGGTTG	0.56	0.143	-0.167	0.143	-0.0545	0.282	0.647	0.464	0.235	0.58
ATAGGTAGGTTAAGGGTCATTCAGGTTGGTTCGC	5.35	5.02	3.31	4.83	2.47	5.86	9.73	8.69	8.35	9.51
AGTCAAAGTTCAGGACGAGGGAACGTAAAGCACG	3.73	3.68	0.988	1.57	0.379	3.05	4.52	4.88	1.99	3.87
CGTCCAAGGTCAAGGTCAGTGAGAGAGACTCGAA	7.65	5.63	1.24	4.59	0.615	6.05	6.16	6.13	2.58	4.79

— the supplement of paper PMC6555819
